This is part of a sample that, as a whole, favours compounds with a hit. Of some 83,000 tested, about 20% had one in any assay.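 Cells were grown in 96-well plates and exposed to the test compound at a single concentration for 48 hours; results are reported as percent growth, with values below 10 considered active.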 A number with no mark means an inactive call. Active and inactive are the calls of the source.
Tests used:
Assay in all cases: NCI-60 one-dose screen, 48 h (100 = growth as untreated, 0 = no growth, -100 = all killed)
Conditions in all cases: 10 µM unless noted
SR leukemia = tested on: SR leukemia
RPMI-8226 leukemia = tested on: RPMI-8226 leukemia
OVCAR-5 ovarian = tested on: OVCAR-5 ovarian
OVCAR-4 ovarian = tested on: OVCAR-4 ovarian
SK-OV-3 ovarian = tested on: SK-OV-3 ovarian
IGROV1 ovarian = tested on: IGROV1 ovarian
OVCAR-3 ovarian = tested on: OVCAR-3 ovarian
HS 578T breast = tested on: HS 578T breast
NCI/ADR-RES ovarian = tested on: NCI/ADR-RES ovarian
OVCAR-8 ovarian = tested on: OVCAR-8 ovarian

Compound	growth (SR leukemia)	growth (RPMI-8226 leukemia)	growth (OVCAR-5 ovarian)	growth (OVCAR-4 ovarian)	growth (SK-OV-3 ovarian)	growth (IGROV1 ovarian)	growth (OVCAR-3 ovarian)	growth (HS 578T breast)	growth (NCI/ADR-RES ovarian)	growth (OVCAR-8 ovarian) [%]
COc1cc(-c2nc3ccc(C)cc3[nH]2)ccc1OCC(=O)N=Nc1c(O)[nH]c2ccc(Cl)cc12	-32.8% (active)	-36.6% (active)	11.1%	-8% (active)	32%	4.74% (active)	-70.2% (active)	-22.3% (active)	83.4%	
COCCCOc1cc(C[C@@H](C[C@H](N)[C@@H](O)C[C@H](C(=O)NCC(C)(C)C(N)=O)C(C)C)C(C)C)ccc1OC	103%	111%	110%	101%	113%	111%		71.3%	103%	
COc1ccc2nc(Cl)c(/C=C/C(=O)c3ccc(NC(=O)CSc4nnc(-c5ccc(Cl)c(Cl)c5)n4-c4ccccc4)cc3)cc2c1	98.6%	62%		103%	91.4%		105%	89.3%	102%	92.1
Cn1cc(-c2nonc2-c2c[nH]c3ccc(F)cc23)c2cc(Br)ccc21	27%	46%		43.8%	64.4%	64%		63.2%	42.1%	40.5
CC[C@H](C)[C@H](NC(=O)[C@H](CCCNC(=N)N)NC(=O)[C@H](Cc1c[nH]c2ccccc12)NC(=O)[C@@H](NC(=O)[C@H](CCCCN)NC(=O)[C@H](CCCCN)NC(=O)[C@@H](NC(=O)[C@@H](NC(=O)[C@@H](NC(=O)[C@H](CCCCN)NC(=O)[C@H](Cc1ccccc1)NC(=O)[C@H](CCCCN)NC(=O)[C@H](CCCCN)NC(=O)[C@H](Cc1ccccc1)NC(=O)[C@@H](NC(=O)[C@@H](N)CCCCN)[C@@H](C)CC)[C@@H](C)O)[C@@H](C)CC)[C@@H](C)CC)C(C)C)C(=O)N[C@@H](Cc1ccccc1)C(=O)NCC(=O)N[C@@H](CCCNC(=N)N)C(=O)N[C@@H](Cc1ccccc1)C(N)=O	1.72% (active)	-18% (active)	-46.1% (active)	-31.3% (active)	13.9%	-25.8% (active)	-23.8% (active)	-21.3% (active)	-11.9% (active)	
CCN1CCN(CC(=O)Nc2nc3ccc(NCc4ccc(Br)cc4)cc3s2)CC1	0.987% (active)	41.8%	76%	72.9%	90%	86.8%	57.2%	81.3%	79.3%	
O=C(Cn1nnc([N+](=O)[O-])n1)c1ccccc1	84.3%	40.6%	114%	91.5%	99.8%		100%	106%	98.4%	
C/C(=N\O)C(=O)NCCCCCC(=O)Nc1ccccc1	104%	106%	106%	103%	102%	111%	109%	114%	103%	
COc1ccc(/C=C/C(=O)c2ccc(NC(=O)CSc3nnc(-c4cc(-c5ccccc5)nc5ccccc45)n3-c3ccccc3)cc2)cc1	79.7%	96.6%	93.4%	96%	109%	111%	102%	93.1%	97.1%	
COc1cccc(NC(=O)c2cccc(C3CCc4c(cc(OC)c(OC)c4OC)O3)c2)c1 (stereo not given)	35.7%	28.4%	81.8%	56.7%	71.7%	65.6%	81.1%	86.6%	55.9%	
CC1=C(C(=O)n2c3ccccc3c3ccccc32)C(c2cccc([N+](=O)[O-])c2)C(C(=O)n2c3ccccc3c3ccccc32)=C(C)N1	68.5%	93.4%	99.2%	103%	97.7%	98.4%		96.5%	98.7%	
O=C1Nc2ccc(F)cc2/C1=C\c1nc(-c2ccccc2F)n2ccccc12	66.7%	96.8%	67.2%	110%	101%	75.5%	126%	103%	74.4%	
Cn1c(O)c(C(/C=C/c2ccccc2)=Nc2ccccc2N)c(=O)n(C)c1=O	-19.7% (active)	58.7%		101%	110%	77.4%	105%	110%	96.5%	
O=C1/C(=C/c2ccc(C(F)(F)F)cc2)COc2ccc(O)cc21	9.82% (active)	-23.2% (active)	96.5%	82.7%	116%	82.5%	94.8%	95.8%	94.3%	
CCN(CC)CCOc1ccc(Nc2ncc3cc(-c4ccc(O)cc4)c(=O)n(C)c3n2)cc1	-20.5% (active)	70.6%	57.9%	110%	53%	23.2%	71.1%	33.5%	84%	
CCN1C(=O)N(CC)C2C1NN=c1s/c(=C\c3cc4ccccc4[nH]3)c(=O)n12 (stereo not given)	22.8%	-32.1% (active)	33.9%	32.9%	31.7%	12.1%	11.7%	13.8%	3.61% (active)	
N#Cc1c(-c2ccccc2)c(C#N)c2c(C#N)c(N)nn2c1N	2.65% (active)	21.2%		57.7%	62.2%		15.5%	27.4%	29.9%	61.1
Cc1[nH]c(C(=O)Nc2cccc(OC3CCNCC3)c2)c(Cl)c1Cl	13.6%	43.2%	95.4%	98.6%	96.5%	60.6%	82.4%	56.6%	89.2%	

Compound	growth (SR leukemia)	growth (RPMI-8226 leukemia)	growth (OVCAR-5 ovarian)	growth (OVCAR-4 ovarian)	growth (SK-OV-3 ovarian)	growth (IGROV1 ovarian)	growth (OVCAR-3 ovarian)	growth (HS 578T breast)	growth (NCI/ADR-RES ovarian)	growth (OVCAR-8 ovarian) [%]
O=C(N/N=C/c1ccc(O)cc1O)c1ccc(Nc2ccnc(C(F)(F)F)c2)cc1	91.8%	59.2%	53.2%	38.6%	38.9%	77.1%	61.6%	86.4%	64.2%	
Nc1c(C(=O)Nc2ccccn2)sc2nc3c(cc12)C(O)CCC3 (stereo not given)	14.4%	2.23% (active)	46.7%	59.4%	17.4%	47.9%	-19.1% (active)	6.09% (active)	17.7%	
O=C(N=Nc1c(O)[nH]c2ccccc12)Nc1ccc(Cl)cc1	79.1%	56.1%	86%	98.2%	96.5%	80.2%	97.5%	95.1%	110%	
COc1cc(C2Cc3ncccc3-c3[nH]c(=O)c4cccnc4c32)cc(OC)c1OC (stereo not given)	11.8%	37.6%	52.2%	58%	15.3%	48.6%		41.9%	31.1%	
CC1=NN(c2ccc(Cl)cc2)CC1(C)N=O (stereo not given)	33%	89.3%	126%	77.3%	114%	103%	62.1%	82.9%	94.4%	
COc1ccc(NC(=O)c2sc3nc4c(cc3c2N)CCCC4)cc1	1.36% (active)	14.8%	78.8%	57.3%	39.4%	53.8%	11.1%	43.4%	5.47% (active)	
O=C1/C(=C/c2cccc([N+](=O)[O-])c2)COc2ccc(O)cc21	8.9% (active)	-22.9% (active)	54.8%	74.4%	111%	33.8%	34.4%	33.7%	42%	
COC(=O)Cc1nc(C#N)c(N(C)C)o1	94.9%	102%	94.7%	107%	92.7%	103%	109%	87.1%	101%	
Brc1ccc(-c2cnc3nonc3n2)cc1	19.9%	31.1%	122%	42.7%	110%	81.1%	9.13% (active)	87.3%	79.7%	
Cc1ccc2nc(Cl)c(Cn3nnnc3SCc3ccccc3)cc2c1	80%	93.1%		86.9%	97.7%	95.4%	105%	83.1%	86.1%	
COc1ccc(C2=NN(C(=O)c3cc(OC)c(OC)c(OC)c3)C(c3ccc(N(C)C)cc3)C2)cc1 (stereo not given)	15.3%	-27.9% (active)	64.7%	35.2%	35.4%	-8.59% (active)	5.03% (active)	13.6%	-5.85% (active)	
C=C(CN1CC=CCC1)[C@@H]1CC[C@]2(CO)CC[C@]3(C)[C@H](CC[C@@H]4[C@@]5(C)CC[C@H](O)C(C)(C)[C@@H]5CC[C@]43C)[C@@H]12	76.9%	88%	109%	92.8%	107%	107%	102%	95.3%	90.1%	
CC(CN)[C@@H]1CC[C@]2(CO)CC[C@]3(C)[C@H](CC[C@@H]4[C@@]5(C)CCC(N)C(C)(C)[C@@H]5CC[C@]43C)[C@@H]12 (stereo not given in full)	-46.4% (active)	-38.2% (active)	-51.4% (active)	-38.9% (active)	103%	62.2%	-84.2% (active)	4.39% (active)	53.6%	
c1ccc2cc(Cn3c[n+](Cc4ccc5ccccc5c4)c4ccccc43)ccc2c1	-66.7% (active)	-53.6% (active)		-14.9% (active)	-0.377% (active)	-42.4% (active)	-50.8% (active)	3.56% (active)	91.2%	
COC(=O)c1nc(-c2ccccc2)oc1S(=O)(=O)N1CCC(C(N)=O)CC1		41.3%	76.7%	61.2%	101%	51.4%	16.2%	86.7%	111%	83.7
Cc1ccccc1CNc1c2ccccc2nc2ccccc12		-8.88% (active)	36.7%	32.9%	40.8%	14.8%	31.3%	35.7%	24.9%	21
COc1cc(/C=C\c2cc(/C=C\c3ccc(O)c(OC)c3)n(C(=O)CNc3ccc(Cl)cc3)n2)ccc1O		17.4%	86.9%	56.6%	21.1%	36.7%	22.9%	30%	21%	28.2
